The source of these data is PubChem BioAssay (EPA / NIEHS).

The target in assay [1] is Nuclear receptor subfamily 1 group I member 2 (Homo sapiens) (UniProt O75469). As to the kind of experiment: NVS_NR_hPXR: NovaScreen (NVS) Nuclear Receptor Binding Assay for human Pregnane X Receptor (PXR) (AID 2283365).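 Further: a drop in FRET signal versus DMSO baseline means the compound binds.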 The essentials:
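TR-FRET signal read at 2 h in a cell-free human PXR binding format. DMSO served as negative control and baseline; activity scored as signal loss. Single-concentration duplicate screen (25 uM), then concentration-response follow-up.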

For assay [2], the target named is Peroxisome proliferator-activated receptor gamma (Homo sapiens) (UniProt P37231). Nature of the assay: NVS_NR_hPPARg: NovaScreen (NVS) Nuclear Receptor Binding Assay for human Peroxisome Proliferator-activated Receptor gamma (PPARg) (AID 2283370). The essentials: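 FP read-out, 2 h post-dose, cell-free extracted receptor protein. Signal loss vs DMSO negative control = binding activity. Single-conc duplicate HTS at 25 uM; concentration-response follow-up for actives.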
Sequence of Peroxisome proliferator-activated receptor gamma (Homo sapiens) (P37231 whole entry, looked up): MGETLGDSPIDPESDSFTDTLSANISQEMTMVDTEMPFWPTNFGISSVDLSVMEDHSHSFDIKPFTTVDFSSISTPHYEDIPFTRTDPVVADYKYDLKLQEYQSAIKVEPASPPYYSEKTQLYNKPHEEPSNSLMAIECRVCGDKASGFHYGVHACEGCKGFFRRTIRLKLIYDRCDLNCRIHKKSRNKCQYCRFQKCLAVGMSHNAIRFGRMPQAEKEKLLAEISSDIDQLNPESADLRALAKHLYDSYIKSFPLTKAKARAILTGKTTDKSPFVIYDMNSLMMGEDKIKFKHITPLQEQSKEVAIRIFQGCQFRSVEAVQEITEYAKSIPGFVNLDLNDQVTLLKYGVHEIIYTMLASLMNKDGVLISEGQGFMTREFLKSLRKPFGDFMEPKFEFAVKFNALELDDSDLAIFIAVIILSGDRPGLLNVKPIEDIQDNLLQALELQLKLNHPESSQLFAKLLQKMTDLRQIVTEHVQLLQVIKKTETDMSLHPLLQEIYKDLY

Assay [3] concerns the target Agonist Androgen Response Element (ARE), AR (gene 367) (UniProt P10275). As to the kind of experiment: OT_AR_ARELUC_AG_1440: Odyssey Thera (OT) 24-hour CHO-K1 Luciferase Assay for Agonist Androgen Response Element (ARE) (AID 2283379). The essentials:
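Agonist mode, 24 h exposure in CHO-K1 ARE-luciferase cells; values reflect luminescence induction over vehicle.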

Assay [4] has as its target Estrogen receptor (Homo sapiens) (UniProt P03372). Nature of the assay: OT_ERa_GFPERaERE_0480: Odyssey Thera (OT) 8-hour HeLa Transcription Induction Assay for Estrogen Receptor (AID 2283381; active means hit-call score of the fitted dose curve at least 0.9, where 1 is the maximum; inactive means score below 0.9). The gist of the method:
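HeLa cells dosed with compound and imaged by fluorescence microscopy at 8 h; GFP induction from an ERE reporter quantified by high-content image analysis and fitted as gain of signal against DMSO baseline.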

Assay [5] has the same target. Nature of the assay: OT_ERa_GFPERaERE_0120: Odyssey Thera (OT) 2-hour HeLa Transcription Induction Assay for Estrogen Receptor (AID 2283382). The essentials: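 HeLa cells were dosed with test chemical and read 2 hours later for GFP-ERα/ERE-linked fluorescent protein induction by fluorescence microscopy. Gain-of-signal was fitted relative to DMSO baseline, quantified by high content image analysis.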

Assay [6] has as its target Retinoic acid receptor RXR-alpha (Homo sapiens) (UniProt P19793). Nature of the assay: OT_NURR1_NURR1RXRa_0480: Odyssey Thera (OT) 8-hour HEK293T Protein Complementation Assay for Nurr1/retinoid X receptor (RXR) (AID 2283385). The gist of the method:
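HEK293T cells expressing Nurr1 and RXRα fused to reporter fragments were dosed with compound for 8 hours. Complex formation was read as fluorescence intensity and analysed as gain of signal against DMSO as baseline.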

Assay [7] shares this target. Nature of the assay: OT_NURR1_NURR1RXRa_1440: Odyssey Thera (OT) 24-hour HEK293T Protein Complementation Assay for Nurr1/retinoid X receptor (RXR) (AID 2283386). The gist of the method:
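HEK293T cells were dosed with compound and read 24 h later by fluorescence intensity in a protein-fragment complementation format, where Nurr1–RXRα interaction reconstitutes a split reporter. Activity was fitted as gain of signal relative to DMSO baseline.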

For assay [8], the system named is guinea pig Dopamine Transporter (DAT), gene 100714898. As to the kind of experiment: NVS_TR_gDAT: NovaScreen (NVS) Transporter Assay for guinea pig Dopamine Transporter (DAT) (AID 2283369).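 Further: active compounds lower bound radioligand signal relative to DMSO.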 The gist of the method: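 Cell-free striatal membrane prep (guinea pig), 2 h exposure, filtration + scintillation readout of radioligand binding. Single-point 25 uM duplicate; actives rerun singleton, top conc 50 uM.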

For assay [9], the target named is Retinoic acid receptor alpha (Homo sapiens) (UniProt P10276). As to the kind of experiment: NVS_NR_hRARa_Agonist: NovaScreen (NVS) Nuclear Receptor Binding Assay for human Retinoic Acid Alpha Receptor Agonism (RAR) (AID 2283361). The essentials:
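Readout is time-resolved fluorescence resonance energy transfer after a 2 h exposure of cell-free extracted receptor protein. Initial testing used 25 uM in duplicate, with concentration-response follow-up for active chemicals.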

The target in assay [10] is human Thyroid Receptor Alpha (TRa), THRA (gene 7067) (UniProt P10827). As to the kind of experiment: NVS_NR_hTRa_Antagonist: NovaScreen (NVS) Nuclear Receptor Binding Assay for human Thyroid Receptor Alpha Antagonism (TRa) (AID 2283362).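 Further: activity is loss of signal relative to DMSO baseline.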 The essentials:
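AlphaLISA chemiluminescent immunoassay readout, taken 1 h post-dosing in a cell-free system with extracted protein. Activity was scored as signal loss against DMSO negative control, from duplicate single-concentration (25 uM) testing followed by concentration-response follow-up.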

The target in assay [11] is Estrogen receptor beta (Homo sapiens) (UniProt Q92731). As to the kind of experiment: OT_ER_ERbERb_1440: Odyssey Thera (OT) 24-hour HEK293T Protein-Complementation Assay for Estrogen Receptor-beta/-beta Homodimer (AID 2283380).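 Further: fluorescence gain from ER beta LBD homodimer complementation read by laser scanning cytometry; scored as signal increase over DMSO baseline for both agonists and antagonists.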 The gist of the method:
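Fluorescence increase, nuclear for agonists or whole-cell for antagonists, relative to DMSO vehicle, quantified by laser scanning cytometer after fixation and Draq5 staining. Readout from 24 h treatment of HEK293T cells carrying complementation-paired ER beta LBD (aa 310-547).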

The target in assay [12] is mouse Estrogen Receptor alpha (Era), Esr1 (gene 13982) (UniProt P19785). As to the kind of experiment: NVS_NR_mERa: NovaScreen (NVS) Nuclear Receptor Binding Assay for mouse Estrogen Receptor alpha (Era) (AID 2283378).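 Further: hit means loss of bound radioligand signal relative to DMSO.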 The gist of the method: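 Filter scintillation counts of bound radioligand, measured 18 h post-dose, gave the readout; decreased signal relative to DMSO controls indicated displacement from mouse Era. Primary screen ran in duplicate at 25 uM; active chemicals were retested across concentrations.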
Sequence of mouse Estrogen Receptor alpha (Era), Esr1 (gene 13982) (P19785 whole entry, looked up): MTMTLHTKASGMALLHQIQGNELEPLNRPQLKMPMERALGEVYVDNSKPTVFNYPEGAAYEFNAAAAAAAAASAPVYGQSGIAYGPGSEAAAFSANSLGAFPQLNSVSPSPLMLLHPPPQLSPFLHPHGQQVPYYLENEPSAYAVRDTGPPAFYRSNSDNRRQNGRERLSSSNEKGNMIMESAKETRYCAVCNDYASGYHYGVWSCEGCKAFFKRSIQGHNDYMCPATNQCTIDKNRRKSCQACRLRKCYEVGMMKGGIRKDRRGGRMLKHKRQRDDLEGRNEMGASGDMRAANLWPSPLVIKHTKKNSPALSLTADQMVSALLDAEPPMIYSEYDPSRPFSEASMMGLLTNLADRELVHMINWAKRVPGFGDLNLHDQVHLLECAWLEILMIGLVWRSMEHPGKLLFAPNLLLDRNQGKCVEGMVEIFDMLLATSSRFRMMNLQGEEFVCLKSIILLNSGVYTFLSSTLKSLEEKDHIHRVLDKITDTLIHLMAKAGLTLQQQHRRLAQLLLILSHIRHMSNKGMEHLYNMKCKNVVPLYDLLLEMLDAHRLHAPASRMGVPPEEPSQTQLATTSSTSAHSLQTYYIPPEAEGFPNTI

Assay [13] deals with Bile acid receptor (Homo sapiens) (UniProt Q96RI1). As to the kind of experiment: OT_FXR_FXRSRC1_0480: Odyssey Thera (OT) 8-hour HEK293T Protein-Complementation Assay for Farnesoid X receptor/SRC-1 Co-activator (AID 2283383). The gist of the method:
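HEK293T cells expressing FXR and SRC-1 fused to reporter fragments were dosed with compound for 8 h; fluorescence from the reconstituted reporter marked co-activator recruitment. Gain of signal was fitted against the DMSO baseline.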

For assay [14] the target is unchanged. Nature of the assay: OT_FXR_FXRSRC1_1440: Odyssey Thera (OT) 24-hour HEK293T Protein-Complementation Assay for Farnesoid X receptor/SRC-1 Co-activator (AID 2283384). The essentials:
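HEK293T cells were dosed with compound and read 24 h later by fluorescence intensity from protein-fragment complementation reporting FXR/SRC-1 co-activator interaction. Gain of signal was fitted relative to DMSO negative control as baseline.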

A further assay deals with PGR (gene 5241) (UniProt P06401). As to the kind of experiment: NVS_NR_hPR: NovaScreen (NVS) Nuclear Receptor Binding Assay for human Progestron Receptor (PR) (AID 2283360).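 Further: active means loss of bound radioligand signal versus DMSO baseline.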 The gist of the method:
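Cell-free radioligand binding using receptor protein extracted from T47D cells, read by scintillation counting 18 hours after dosing. Loss of signal relative to DMSO baseline indicates displacement; primary screen single concentration 25 uM in duplicate, actives followed in concentration series.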

Assay [15] concerns the target human Dopamine Transporter (DAT), SLC6A3 (gene 6531) (UniProt Q01959). Nature of the assay: NVS_TR_hDAT: NovaScreen (NVS) Transporter Assay for human Dopamine Transporter (DAT) (AID 2283374).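 Further: activity means loss of bound radioligand signal relative to DMSO.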 The gist of the method:
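Test chemicals were first screened in duplicate at 25 uM, with actives retested as concentration series. Displacement of a specific radioligand from cell-free human dopamine transporter was measured after 1 h by filtration and scintillation counting.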

Results filed as inconclusive are left out. The source made the active and inactive calls. How the source made its calls, unless noted: active means hit-call score of the fitted dose curve at least 0.9, where 1 is the maximum; inconclusive means response in the unintended direction; inactive means score below 0.9.

Sequence of Nuclear receptor subfamily 1 group I member 2 (Homo sapiens) (O75469 whole entry, looked up): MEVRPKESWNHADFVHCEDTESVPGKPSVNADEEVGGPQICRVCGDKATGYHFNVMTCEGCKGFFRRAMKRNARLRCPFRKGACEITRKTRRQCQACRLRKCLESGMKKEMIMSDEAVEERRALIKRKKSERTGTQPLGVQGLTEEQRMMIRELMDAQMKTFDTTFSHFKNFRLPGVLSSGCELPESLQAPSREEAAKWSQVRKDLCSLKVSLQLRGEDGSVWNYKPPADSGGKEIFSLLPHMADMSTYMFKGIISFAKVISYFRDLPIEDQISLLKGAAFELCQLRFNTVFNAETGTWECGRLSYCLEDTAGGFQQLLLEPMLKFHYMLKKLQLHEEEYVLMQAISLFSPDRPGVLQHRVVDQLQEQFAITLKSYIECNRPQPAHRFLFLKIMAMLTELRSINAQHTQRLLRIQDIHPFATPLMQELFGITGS
Sequence of Estrogen receptor (Homo sapiens) (P03372 whole entry, looked up): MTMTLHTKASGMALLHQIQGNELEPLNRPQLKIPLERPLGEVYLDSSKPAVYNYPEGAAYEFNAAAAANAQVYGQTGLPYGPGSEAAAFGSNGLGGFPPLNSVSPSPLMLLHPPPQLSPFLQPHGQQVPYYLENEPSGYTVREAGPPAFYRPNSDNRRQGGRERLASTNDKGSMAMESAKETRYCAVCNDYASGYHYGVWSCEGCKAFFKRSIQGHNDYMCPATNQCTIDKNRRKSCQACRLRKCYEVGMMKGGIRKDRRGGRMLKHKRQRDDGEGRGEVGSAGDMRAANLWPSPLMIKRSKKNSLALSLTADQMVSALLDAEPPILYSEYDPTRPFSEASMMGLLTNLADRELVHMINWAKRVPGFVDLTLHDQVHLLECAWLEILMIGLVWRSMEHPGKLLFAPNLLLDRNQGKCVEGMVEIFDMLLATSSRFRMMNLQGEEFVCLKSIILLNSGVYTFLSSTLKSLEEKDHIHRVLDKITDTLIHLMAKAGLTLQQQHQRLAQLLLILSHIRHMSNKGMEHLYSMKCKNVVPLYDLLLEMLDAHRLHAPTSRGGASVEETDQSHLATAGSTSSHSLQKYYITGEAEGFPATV
Sequence of Retinoic acid receptor RXR-alpha (Homo sapiens) (P19793 whole entry, looked up, the tested form may be a part): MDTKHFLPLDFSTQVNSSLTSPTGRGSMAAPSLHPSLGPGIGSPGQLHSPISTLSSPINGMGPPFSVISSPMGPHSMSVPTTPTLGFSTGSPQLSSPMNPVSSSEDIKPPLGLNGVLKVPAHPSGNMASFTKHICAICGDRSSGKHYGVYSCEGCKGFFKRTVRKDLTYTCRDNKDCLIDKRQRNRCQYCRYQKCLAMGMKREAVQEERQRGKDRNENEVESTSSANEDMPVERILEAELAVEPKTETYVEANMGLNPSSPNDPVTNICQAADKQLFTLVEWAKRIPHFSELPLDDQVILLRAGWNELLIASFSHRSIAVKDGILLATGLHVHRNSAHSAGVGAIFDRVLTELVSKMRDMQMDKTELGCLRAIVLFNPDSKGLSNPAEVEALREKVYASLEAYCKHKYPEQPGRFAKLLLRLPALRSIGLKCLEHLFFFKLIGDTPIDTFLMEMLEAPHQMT
Sequence of Bile acid receptor (Homo sapiens) (Q96RI1 whole entry, looked up, the tested form may be a part): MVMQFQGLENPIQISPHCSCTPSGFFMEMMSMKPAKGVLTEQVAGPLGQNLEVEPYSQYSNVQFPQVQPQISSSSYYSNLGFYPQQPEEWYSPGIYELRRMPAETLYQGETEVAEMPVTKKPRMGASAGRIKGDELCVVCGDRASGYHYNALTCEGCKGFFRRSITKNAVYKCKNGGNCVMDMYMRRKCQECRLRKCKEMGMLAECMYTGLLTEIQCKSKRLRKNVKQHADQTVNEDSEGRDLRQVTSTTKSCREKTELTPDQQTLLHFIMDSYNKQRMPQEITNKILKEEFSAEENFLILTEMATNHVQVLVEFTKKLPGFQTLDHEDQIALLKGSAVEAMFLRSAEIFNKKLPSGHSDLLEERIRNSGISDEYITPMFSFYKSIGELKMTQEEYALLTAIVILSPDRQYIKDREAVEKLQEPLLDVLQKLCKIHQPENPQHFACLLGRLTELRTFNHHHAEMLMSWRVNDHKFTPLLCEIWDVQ
Sequence of Estrogen receptor beta (Homo sapiens) (Q92731 whole entry, looked up, the tested form may be a part): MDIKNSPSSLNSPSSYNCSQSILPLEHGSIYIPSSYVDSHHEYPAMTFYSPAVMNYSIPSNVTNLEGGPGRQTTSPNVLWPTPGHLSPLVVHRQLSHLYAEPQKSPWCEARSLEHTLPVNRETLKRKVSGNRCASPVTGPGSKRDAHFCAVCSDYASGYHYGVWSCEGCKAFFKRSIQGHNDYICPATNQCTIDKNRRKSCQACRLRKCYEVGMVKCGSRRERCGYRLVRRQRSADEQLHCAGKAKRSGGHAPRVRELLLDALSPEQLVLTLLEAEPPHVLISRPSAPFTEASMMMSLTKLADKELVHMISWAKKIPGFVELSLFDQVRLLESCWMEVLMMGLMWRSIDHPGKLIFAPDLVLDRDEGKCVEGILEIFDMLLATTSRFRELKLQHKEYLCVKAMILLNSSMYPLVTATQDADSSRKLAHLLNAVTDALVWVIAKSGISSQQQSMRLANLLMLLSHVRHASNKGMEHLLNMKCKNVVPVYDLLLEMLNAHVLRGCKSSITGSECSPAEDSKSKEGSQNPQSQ
Sequence of Agonist Androgen Response Element (ARE), AR (gene 367) (P10275 whole entry, looked up): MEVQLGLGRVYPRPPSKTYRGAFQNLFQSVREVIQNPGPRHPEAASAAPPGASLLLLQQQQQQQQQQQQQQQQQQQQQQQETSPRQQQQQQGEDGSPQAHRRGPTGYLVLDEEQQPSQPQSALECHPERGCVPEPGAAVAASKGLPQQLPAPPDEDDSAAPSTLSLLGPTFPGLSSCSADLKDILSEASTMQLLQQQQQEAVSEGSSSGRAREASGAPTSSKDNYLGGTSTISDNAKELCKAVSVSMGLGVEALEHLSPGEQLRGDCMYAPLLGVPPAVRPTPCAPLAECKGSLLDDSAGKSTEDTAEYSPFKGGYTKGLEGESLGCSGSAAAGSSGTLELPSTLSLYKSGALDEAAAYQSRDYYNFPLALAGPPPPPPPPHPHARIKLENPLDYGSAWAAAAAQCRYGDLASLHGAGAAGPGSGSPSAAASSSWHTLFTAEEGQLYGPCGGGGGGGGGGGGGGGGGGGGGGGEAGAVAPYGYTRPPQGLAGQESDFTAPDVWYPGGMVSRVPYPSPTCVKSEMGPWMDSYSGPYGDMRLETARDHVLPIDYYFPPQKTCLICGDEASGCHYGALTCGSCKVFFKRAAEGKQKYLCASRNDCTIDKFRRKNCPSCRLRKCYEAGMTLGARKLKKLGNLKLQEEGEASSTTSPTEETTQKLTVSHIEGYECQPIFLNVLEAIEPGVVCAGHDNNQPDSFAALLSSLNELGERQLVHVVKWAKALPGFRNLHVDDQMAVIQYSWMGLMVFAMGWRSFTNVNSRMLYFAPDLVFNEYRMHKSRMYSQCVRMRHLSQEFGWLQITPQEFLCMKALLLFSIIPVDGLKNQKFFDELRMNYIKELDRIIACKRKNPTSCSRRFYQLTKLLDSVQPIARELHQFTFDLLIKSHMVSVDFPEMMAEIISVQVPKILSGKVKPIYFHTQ
Sequence of Retinoic acid receptor alpha (Homo sapiens) (P10276 whole entry, looked up): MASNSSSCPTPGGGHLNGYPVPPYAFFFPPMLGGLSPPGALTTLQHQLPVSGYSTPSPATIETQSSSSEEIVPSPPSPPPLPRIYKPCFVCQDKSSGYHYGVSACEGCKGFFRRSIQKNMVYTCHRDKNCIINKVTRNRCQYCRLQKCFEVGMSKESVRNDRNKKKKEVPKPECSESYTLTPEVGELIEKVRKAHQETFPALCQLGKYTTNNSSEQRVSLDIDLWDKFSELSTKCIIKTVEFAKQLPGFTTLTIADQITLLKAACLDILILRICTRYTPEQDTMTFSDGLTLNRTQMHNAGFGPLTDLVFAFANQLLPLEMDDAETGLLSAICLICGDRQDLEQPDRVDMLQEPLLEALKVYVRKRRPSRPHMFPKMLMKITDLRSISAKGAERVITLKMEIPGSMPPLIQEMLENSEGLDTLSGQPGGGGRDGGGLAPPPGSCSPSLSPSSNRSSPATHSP

Take `CCc1cccc(C)c1N`: the compound was classed as inactive in assay [1], in [2], in assay [3], in assay [4], in assay [5] and in [6]. Besides, the compound was called inactive in [7].

Consider `CCCCCCCCCCCCCc1ccccc1`, for which the call in assay [8] was inactive.

For orientation: AC50 means the concentration at which the activity in the assay is half-maximal. Turning to `O=S(=O)(O)c1ccc(N=Nc2c(O)ccc3ccccc23)cc1`, the AC50 in [9] is 31.9 µM (active); in assay [10], 17.1 µM (active); in assay [2], 20.7 µM (active). Besides, the result in assay [11], in assay [4], in [5], in assay [6] and in assay [7] was inactive.

Consider `O=c1c(O)c(-c2ccc(O)cc2O)oc2cc(O)cc(O)c12`, for which the AC50 in assay [9] was 25 µM (active); in [1], 6.31 µM (active). Further, the call in [2], in assay [12], in [4], in assay [5], in [6] and in assay [7] was inactive.

In the case of `CCCCCCCCCCCCCCCCCCOS(=O)(=O)O`, the AC50 was 5.5 µM (active) in assay [1] and 12.6 µM (active) in assay [11]. For the same compound, the outcome in [12], in assay [4], in assay [5], in assay [13], in assay [14] and in [7] was inactive.

`O=C(O)CC(C(=O)O)S(=O)(=O)O` (stereo not drawn): the result in assay [1], in assay [4], in [5], in assay [6] and in assay [7] was inactive.

Consider `C=C1C[C@H]2[C@@H]3C=C(C)C4=CC(=O)CC[C@]4(C)[C@H]3CC[C@]2(C)[C@@]1(OC(C)=O)C(C)=O`, for which the half-maximal activity concentration (AC50) is 4.1 µM (active) in [1]; 29.2 µM (active) in [12]; 0.0079 µM (active) in assay [3]; 27.5 µM (active) in [6]; 49.5 µM (active) in assay [7]. The result in [2], in assay [4] and in assay [5] was inactive.

Take `COC(=O)c1ccccc1C`: the outcome in assay [1], in assay [4], in assay [5] and in assay [7] was inactive.

Consider `CCC(C)c1ccccc1` (stereo not drawn), for which the compound was called inactive with PGR (gene 5241).

Consider `O=C(Oc1ccccc1)c1ccccc1C(=O)Oc1ccccc1`, for which the AC50 was 3.31 µM (active) in assay [8] and 0.758 µM (active) in assay [15].

Take `c1ccc(Nc2cccc3ccccc23)cc1`: the result in [2], in assay [12], in [4] and in [5] was inactive. Moreover, the half-maximal activity concentration (AC50) in [6] is 77.5 µM (active); in assay [7] it was 82 µM (active).
